In all, about 69,000 compounds went through this assay and about 8,600 (12%) showed an effect of 50% or more. For the sample, strong results were picked, then their nearest neighbours and some compounds at random.

The assay concerns Plasmodium berghei. Kind of assay: Screen against P. berghei liver stage (PbLuc), transformed with Luciferase, at 10uM. Format: functional, HepG2. As to conditions: tested at 10 uM.
Turning to `CN1C(=O)[C@@H]2CC[C@H]1CN(C(=O)Nc1ccccc1C(F)(F)F)C2`, the INHIBITION worked out at -53.7%. The same measure for `CCn1cc(-n2cc3nc(N4CCCC4)[nH]cc-3c2=O)cn1`: -29.6%. In the case of `CC(C)NC(=O)C1(Cc2ccccc2-c2cccs2)CCNC1` (centres undefined) it was 41.2%; in that of `Cc1oncc1C(=O)N[C@@H]1CN(Cc2ccoc2)C[C@@H]2CCCO[C@@H]21`, 43%; in that of `CCc1nc(CSC2CCCN(c3cnn(C)c3)C2=O)cs1` (centres undefined), 29%.

Consider `OCC1CCCN1c1cc(NCc2cccc3cccnc23)ncn1` (centres undefined), for which the INHIBITION is recorded as -21.8%.

Take `O=C(Cc1ccsc1)N1C[C@H]2CCC[C@@]2(COCc2ccccn2)C1`: the INHIBITION stood at 63.8%. The same measure for `Cc1nc(NCCCn2cccn2)c2c(n1)c(C)nn2C`: 57.3%.

On to `COCC(=O)N1CCC(c2c(C(=O)N(C)C)sc3ncccc23)C1` (centres undefined), for which the INHIBITION worked out at 9.54%. The same measure for `CN(CCC(O)c1ccccc1)Cc1ccccc1C#N` (centres undefined): 41.1%; for `COc1ccc(CNC(C)c2cccc(Br)c2)c(OC)c1OC` (centres undefined): 70.5%. In the case of `Fc1cc(CNCc2ccc3c(c2)CCO3)ccc1N1CCOCC1` it was 55.1%. The same measure for `COc1ccc(-c2c(C)nn3c(=N)c(C#N)n[nH]c23)cc1OC`: 85%. Regarding `Fc1cccc(CN2CCC[C@@H](Cn3nnc(-c4ccccn4)n3)C2)c1`, the INHIBITION is 40.1%. With `Nc1ccnc(N2C[C@H]3CC[C@@H](C2)N(CC2CCC2)C3=O)n1`, the INHIBITION worked out at -32.4%.

`Cc1noc(NC(=O)c2cccc(Br)c2)n1`: the INHIBITION is given as 88.2%. The same measure for `CC(C)c1noc(OCc2cccc(C#N)c2)n1`: 46.1%. The same measure for `Cc1cccc(C(=O)N2CCC3(CC(C(=O)N(C)C(C)C)=NO3)C2)c1` (centres undefined): 6.72%; for `Cc1cccnc1C(Cc1ccsc1)NC(=O)Cn1cccnc1=O` (centres undefined): 59%; for `c1cnn(CCNCc2ccc(N3CCCCC3)cc2)c1`: -10.8%. The same measure for `Cn1ccnc1CN1CCCC1CCc1ccccc1` (centres undefined): -67.9%; for `CCCC(=O)NC(C(=O)OC)c1cc(F)ccc1F` (centres undefined): -14%. `COCCN1CCN(CCS(C)(=O)=O)CC1C` (centres undefined): the INHIBITION came out at -73.1%. Consider `COc1ccc(C(=O)N2CCOc3ccncc32)cc1`, for which the INHIBITION worked out at 60%.

As for `O=C(N[C@@H]1CN(Cc2cccs2)[C@@H]2CCCO[C@@H]21)c1cscn1`, the INHIBITION is on record as -17.1%.

As to `COCC1CCN(c2nc(C(C)(C)C)nc3c2cnn3C)C1` (centres undefined), the INHIBITION is 50.1%. In the case of `CCN1CC(C(=O)N2CCN(c3nsc4ccccc34)CC2)CCC1=O` (centres undefined) it was 33.9%; in that of `Cc1cc(CC(C)Nc2nc(-c3cccnc3)nc3c2CNC3)[nH]n1` (centres undefined), 47.4%. In the case of `NCCn1cc(C(=O)N2CCNC(=O)C2c2cccc(F)c2)nn1` (centres undefined) it was -13.8%; in that of `CC(C)N1CC(NC(=O)c2ccc(Cl)s2)CC1=O` (centres undefined), 83.8%. The same measure for `Cc1ccc(C(=O)NS(=O)(=O)Cc2ccccc2)cc1S(C)(=O)=O`: 1.98%; for `Cc1ccc(S(=O)(=O)Nc2ccc(-n3cccc3C(=O)O)c(C)c2)s1`: -3.16%; for `COc1ccc(-c2nc3c([nH]2)CCNC3)c(OC)c1OC`: 28.7%. On to `Cc1noc(C(C)C)c1C(=O)NCCCN1CCNCC1`, for which the INHIBITION is on record as -18%.

For the compound `Cc1noc(C)c1-c1ccnc(C2CCNCC2)c1`, the INHIBITION is listed as 67.7%. `CC(C)OCCCNC(=O)c1c(-n2cnnn2)sc2c1CCCC2`: the INHIBITION was 20.1%. The same measure for `c1ccc(NCc2cccc(OCCN3CCOCC3)c2)nc1`: -8.25%; for `Cn1cc(CC(=O)N2CCCC(c3ccn[nH]3)C2)cn1` (centres undefined): 5.11%. In the case of `CN1CCN(CCO)C(=O)C12CCN(c1nccs1)CC2` it was 23.1%; in that of `CC1c2ncc(COCC3CC3)n2CCN1C(=O)c1ccnnc1` (centres undefined), -27%. With `CC[C@@H](CO)Nc1cc(-c2cn[nH]c2)ncn1`, the INHIBITION amounted to 50.1%.

Turning to `Cn1cc(S(=O)(=O)NC(=O)C2(c3cccc(Cl)c3)CC2)cn1`, the INHIBITION was -6.94%.

With `CC(C)Nc1n[nH]c2nc(C3CCN(C(=O)c4ccccn4)C3)ccc12` (centres undefined), the INHIBITION was -7.66%. In the case of `CCN1C(=O)[C@]2(CC[C@@H]3CN(C(=O)Nc4ccc(F)cc4)C[C@@H]32)N=C1C` it was 22.2%; in that of `CN1CCC(N2CCC(CN(Cc3ccncc3)C3CCC3)CC2)CC1`, 53.8%; in that of `CO[C@H]1C[C@@H](O)C12CCN(CCOc1ccc(Cl)cc1)CC2`, 44.6%. In the case of `Nc1cc(C(=O)N2CCC(Oc3cccc(C(F)(F)F)c3)CC2)ccn1` it was 38.3%. The same measure for `CCn1ncc2c1CCCC2NCC1=Cc2ccccc2OC1` (centres undefined): 63.9%; for `Cc1cc(C)nc(C2CCN(C(=O)CO)CC2)n1`: 26.65%; for `CCNC(=O)C1CCN(Cn2nc(-c3ccc(F)cc3)oc2=O)CC1`: 30.6%. Take `Cc1cccc(COc2ccc(C(C)NS(N)(=O)=O)cc2)c1` (centres undefined): the INHIBITION was 9.16%. On to `Fc1ccc(-c2noc(CN3CCC(c4cc[nH]n4)CC3)n2)cc1`, for which the INHIBITION worked out at 34.6%. In the case of `O=C(Nc1cnccn1)[C@@H]1COC[C@H]2CN(C3CCC3)C[C@H]21` it was 24.9%; in that of `CCN1CCC2(CC1)CC(COC)N(Cc1csc(C)n1)C2` (centres undefined), 8.85%. The same measure for `COC(=O)c1cccc(C(=O)N2CCN(C(=O)N(C)C)CC2(C)C)c1`: 68.6%.

In the case of `CCN(C)c1ncnc2c1CCN(C(=O)N(C)C)CC2`, the INHIBITION is reported as -64.7%. In the case of `CN(C)S(=O)(=O)N1CCN(c2ccnc(N3CCCC3)n2)CC1` it was 5.14%.

On to `O=C(CN1C[C@@H]2CC[C@H]1CN(Cc1ccccn1)C2)NCc1cccs1`, for which the INHIBITION was found to be 51.1%. Consider `Cc1noc(C)c1-c1ccnc(C2CCN(C3CCOCC3)CC2)c1`, for which the INHIBITION is 24.4%. Consider `CN(C)C(C(=O)NC1(CO)CCCC1)c1ccc(F)cc1` (centres undefined), for which the INHIBITION was determined as 31.3%. The same measure for `CCn1c(CN2CCN(CCOC)CC2)nc2c(F)cccc21`: 46.95%; for `CC(=O)N1CC(C(=O)NC(C)c2cnn(C)c2C)C1` (centres undefined): 8.57%.

Turning to `CCCn1ncc(C2CC(=O)NCc3nc4sc(C)cn4c32)c1C` (centres undefined), the INHIBITION came to 44.7%. For the compound `O=C(c1cc(C2CC2)[nH]n1)N1CCN(Cc2ccsc2)CC1`, the INHIBITION amounted to 36.4%. As to `C[C@@H]1C[C@H](C(F)(F)F)n2nc(C3CCN(S(=O)(=O)N(C)C)CC3)cc2N1`, the INHIBITION is -2.11%. In the case of `Cc1cc(C2CCCN2C(=O)c2csc(-c3cnn(C)c3)n2)on1` (centres undefined) it was -1.445%. The same measure for `COCC1CN(c2ccc(C)nn2)Cc2cnn(C)c21` (centres undefined): 20.6%. Take `Cn1ncc2c1C(COCC1CC1)CN(S(C)(=O)=O)C2` (centres undefined): the INHIBITION was determined as 33.4%. Turning to `CN(C)S(=O)(=O)N1CC[C@]2(C[C@@H](Oc3cccnc3)CO2)C1`, the INHIBITION was found to be 21.8%.

Consider `CCCN1CCN(Cc2cc3cc(OCC)ccc3[nH]c2=O)CC1`, for which the INHIBITION is reported as 6.67%. The same measure for `Cc1ccc(CN2CCc3ncnc(C4CCOC4)c3CC2)s1` (centres undefined): -31.6%.

In the case of `CCN(CC1CCOCC1)C(=O)CCNC(=O)c1ccccc1F`, the INHIBITION turned out to be 32.2%. For `O=C(Nc1nc(-c2ccccc2)ns1)N1CC[C@H](O)C1`, the INHIBITION is on record as 9.79%.

For `CCn1cc(-c2cc(C(F)(F)F)n(CCCN)n2)cn1`, the INHIBITION is listed as 8.53%.

The values above are taken from ChEMBL document CHEMBL4513216, “Probing the Open Global Health Chemical Diversity Library for Multistage-Active Starting Points for Next-Generation Antimalarials” (ACS Infect Dis, 2020).
